Bioassay records: PubChem BioAssay, The Scripps Research Institute Molecular Screening Center
hgDAF12 agonist = hgDAF-12 agonism, primary luciferase screen | activation, % at 6.8 µM | HEK293 GAL4-hgDAF12 UAS-luciferase reporter, agonist luminescence; normalized to butyrate control | hit rate 1.8% among 370,000;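 active = activation above a cutoff set at the mean of all screened compounds plus 3 SD, cut at about 10% in these data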
DAX1 inh-1 = inhibitors of DAX1 repression of SF-1 activated StAR promoter | inhibition, % at 6.8 µM | hit rate 1.1% among 370,000 | HEK293T StAR-luciferase reporter, SF-1/DAX-1 repression relief | AID 652010;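 active = inhibition above the mean over all tested compounds plus 3 SD, cut at about 3.6% in these data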;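 note: higher inhibition means more luminescence from relief of DAX-1 repression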
ssDAF-12 act = activates DAF-12 receptor from parasite S. stercoralis | HEK293 ssDAF-12/GRIP1 lit1-tk-luc reporter, luminescence; % of 3 µM dafachronic acid response | activation, % at 6.8 µM | hit rate 1% among 370,000 | AID 652126;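 active = activation above the mean over all tested compounds plus 3 SD, cut at about 0.9% in these data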
hcDAF-12 act = activates DAF-12 receptor from parasite H. contortus. HEK293 hcDAF-12 lit1-tk-luc reporter, luminescence; 0% DMSO, 100% Δ7-dafachronic acid. activation, % at 6.8 µM. hit rate 1.4% among 370,000. AID 652067;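 active = activation above the mean of all tested compounds plus 3 SD, cut at about 5.5% in these data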
SMARCA2 activ = increases SMARCA2 function in MMTV reporter cells; MG213 cells, MMTV-luciferase reporter, dexamethasone, overnight; activation, % at 9.1 µM; hit rate 1% among 370,000; in the data active = activation above about 7.8%
DAX1 inh-2 = NR0B1 (DAX1) inhibition. HEK293 Gal4-DAX1 luciferase reporter, luminescence. inhibition, % at 6.75 µM. hit rate 0.99% among 340,000;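 active = inhibition above the mean over all tested compounds plus 3 SD, cut at about 4.2% in these data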;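 note: inhibition shows as a rise in luminescence from relieved DAX1 repression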
Target sequence (P51843 207-470 limits assumed): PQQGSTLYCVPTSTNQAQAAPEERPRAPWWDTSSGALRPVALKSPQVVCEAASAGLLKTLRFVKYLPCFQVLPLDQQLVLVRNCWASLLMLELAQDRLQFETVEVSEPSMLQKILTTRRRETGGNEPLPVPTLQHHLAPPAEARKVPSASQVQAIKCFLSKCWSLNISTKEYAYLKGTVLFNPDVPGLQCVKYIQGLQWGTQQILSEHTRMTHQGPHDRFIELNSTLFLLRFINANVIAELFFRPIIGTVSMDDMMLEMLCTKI
A number is an active result. A selection: hits, their analogues and other compounds. The true share with any hit is near 4.8%.

For COc1ccc(NC(=O)CCN2CCN(S(=O)(=O)c3ccc(C(C)C)cc3)CC2)cc1 the results were hgDAF12 agonist inactive, DAX1 inh-1 inactive, ssDAF-12 act 1.2, hcDAF-12 act inactive, SMARCA2 activ inactive and DAX1 inh-2 inactive.
O=C(COc1ccccc1)Nc1nc2cc3c(cc2s1)OCO3 was read as hgDAF12 agonist inactive, DAX1 inh-1 inactive, ssDAF-12 act inactive, hcDAF-12 act 6.1, SMARCA2 activ inactive and DAX1 inh-2 inactive.
`O=C1c2ccccc2C(=O)C1Cc1cccc2ccccc12` gave hgDAF12 agonist inactive, DAX1 inh-1 inactive, ssDAF-12 act 0.9, hcDAF-12 act inactive, SMARCA2 activ inactive and DAX1 inh-2 inactive.
For CCCc1cc(C(=O)Nc2ccc(CC)cc2)no1 the results were hgDAF12 agonist 11, DAX1 inh-1 inactive, ssDAF-12 act inactive, hcDAF-12 act inactive, SMARCA2 activ inactive and DAX1 inh-2 inactive.
For O=C(/C=C/Nc1ccc(S(=O)(=O)Nc2ncccn2)cc1)c1cccs1 the results were hgDAF12 agonist inactive, DAX1 inh-1 inactive, ssDAF-12 act inactive, hcDAF-12 act inactive, SMARCA2 activ inactive and DAX1 inh-2 5.7.
Screening Cc1cc(NC(=O)c2cc(F)c(F)cc2Cl)no1 returned hgDAF12 agonist inactive, DAX1 inh-1 inactive, ssDAF-12 act inactive, hcDAF-12 act inactive, SMARCA2 activ inactive and DAX1 inh-2 inactive.
`O=C(NC(C(=O)N/N=C/c1ccccn1)c1n[nH]c(=O)c2ccccc12)c1ccccc1` (centres undefined) gave hgDAF12 agonist inactive, DAX1 inh-1 inactive, ssDAF-12 act inactive, hcDAF-12 act inactive, SMARCA2 activ 7.9 and DAX1 inh-2 inactive.
For C=C1c2ccccc2S(=O)(=O)N(Cc2ccccc2)C1COCc1ccccc1 (centres undefined) the results were hgDAF12 agonist inactive, DAX1 inh-1 inactive, ssDAF-12 act inactive, hcDAF-12 act inactive, SMARCA2 activ inactive and DAX1 inh-2 inactive.
Screening O=S1(=O)c2ccc(Br)cc2OC[C@@H](Cc2ccccc2)N1Cc1cn(CC2CCCCC2)nn1 returned hgDAF12 agonist inactive, DAX1 inh-1 inactive, ssDAF-12 act inactive, hcDAF-12 act inactive and SMARCA2 activ inactive.
COc1cc2c(cc1OC)CN(C1CCCN(Cc3cccc(C(C)=O)c3)C1)CC2 (centres undefined) was read as hgDAF12 agonist inactive, DAX1 inh-1 inactive, ssDAF-12 act inactive, hcDAF-12 act inactive, SMARCA2 activ inactive and DAX1 inh-2 inactive.
`Cc1ccc2nc(SCC(=O)c3ccc4c(c3)NC(=O)CO4)[nH]c2c1` gave hgDAF12 agonist 11, DAX1 inh-1 inactive, ssDAF-12 act inactive, hcDAF-12 act inactive, SMARCA2 activ inactive and DAX1 inh-2 inactive.
`c1cc(CNCCNCc2ccncc2)ccn1` gave hgDAF12 agonist inactive, DAX1 inh-1 inactive, ssDAF-12 act inactive, hcDAF-12 act inactive, SMARCA2 activ inactive and DAX1 inh-2 inactive.
`CCCCN(C)C(=O)Cn1c(=O)oc2cc(S(=O)(=O)N3CC(C)CC(C)C3)ccc21` (centres undefined) gave hgDAF12 agonist inactive, DAX1 inh-1 inactive, ssDAF-12 act inactive, hcDAF-12 act inactive, SMARCA2 activ inactive and DAX1 inh-2 5.7.
`O=[N+]([O-])c1ccccc1N=NNc1ccccc1` gave hgDAF12 agonist inactive, DAX1 inh-1 inactive, ssDAF-12 act 1.6, hcDAF-12 act inactive, SMARCA2 activ inactive and DAX1 inh-2 inactive.
For O=C1NC(=O)N(c2ccccc2)C1=O the results were hgDAF12 agonist inactive, DAX1 inh-1 inactive, ssDAF-12 act inactive, hcDAF-12 act inactive, SMARCA2 activ inactive and DAX1 inh-2 inactive.
`COC(=O)Nc1ccc([N+](=O)[O-])cc1OC` gave hgDAF12 agonist inactive, DAX1 inh-1 inactive, ssDAF-12 act inactive, hcDAF-12 act inactive, SMARCA2 activ inactive and DAX1 inh-2 inactive.
For O=C(COC(=O)c1ccccc1-n1cnnn1)c1ccc(F)c(F)c1 the results were hgDAF12 agonist inactive, DAX1 inh-1 4.0, ssDAF-12 act 0.9, hcDAF-12 act inactive, SMARCA2 activ inactive and DAX1 inh-2 inactive.
